This is an account of results in PubChem BioAssay (EPA / NIEHS).

“And” between values parts separate entries of the source, which are not always exact repeats. Equal values may be shown once. The source made the active and inactive calls. How the source made its calls: active means hit-call score of the fitted dose curve at least 0.9, where 1 is the maximum; inactive means score below 0.9.

Read-out in assay [1]: Interleukin-1 alpha (IL1a), IL1A (gene 3552)
Nature of the assay: BSK_LPS_IL1a: BioMAP Diversity Plus: LPS Assay for Interleukin-1 alpha (IL1a) Biomarker Activity (AID 2283080). Particulars: primary human HUVEC with PBMC; actives raise or lower the signal. A digest of the protocol: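 Primary human HUVEC and PBMC co-culture stimulated with LPS is dosed and harvested at 24 h. Both increases and decreases in ELISA-measured IL-1a are scored relative to DMSO.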

Read-out in assay [2]: Monocyte Chemoattractant Protein-1 (MCP1), CCL2 (gene 6347)
Briefly: BSK_LPS_MCP1: BioMAP Diversity Plus: LPS Assay for Monocyte Chemoattractant Protein-1 (MCP1) Biomarker Activity (AID 2283081). Conditions: primary human HUVEC with PBMC; actives raise or lower the signal. A digest of the protocol: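 Values derive from bidirectional fitting against DMSO of ELISA-measured MCP-1 in a human primary endothelial and mononuclear cell co-culture, 24 h after chemical addition under LPS activation.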

The nature of assay [3]: BSK_LPS_PGE2: BioMAP Diversity Plus: LPS Assay for Prostaglandin E2 (PGE2) Biomarker Activity (AID 2283082). Particulars: primary human HUVEC with PBMC; actives raise or lower the signal. Summed up: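 HUVEC plus human PBMC co-culture stimulated with LPS; secreted PGE2 quantified by ELISA 24 h after chemical dosing. Activity fitted bidirectionally against DMSO baseline; parallel SRB staining (0.1% SRB after 10% TCA fixation, 560 nm) flags overt cytotoxicity.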

Read-out in assay [4]: Macrophage colony-stimulating factor (MCSF), CSF1 (gene 1435)
Nature of the assay: BSK_LPS_MCSF: BioMAP Diversity Plus: LPS Assay for Macrophage colony-stimulating factor (MCSF) Biomarker Activity (AID 2283083). Conditions: primary human HUVEC with PBMC; actives raise or lower the signal. A digest of the protocol:
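Bidirectional fit versus DMSO of ELISA-measured M-CSF in co-cultured human umbilical vein endothelial cells and PBMC, sampled 24 h after dosing.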

Read-out in assay [5]: Tissue Factor, F3 (gene 2152)
Nature of the assay: BSK_LPS_TissueFactor: BioMAP Diversity Plus: LPS Assay for Tissue Factor Biomarker Activity (AID 2283084). Particulars: primary human HUVEC with PBMC; actives raise or lower the signal. Summed up: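 Read-out: CD142 ELISA, 24 h. System: LPS-driven human endothelial/PBMC co-culture. Analysis: up- or down-signal fitted against DMSO.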

Read-out in assay [6]: Tumor necrosis factor (Homo sapiens) (UniProt P01375)
Nature of the assay: BSK_LPS_TNFa: BioMAP Diversity Plus: LPS Assay for Tumour Necrosis Factor alpha (TNFa) Biomarker Activity (AID 2283085). Particulars: primary human HUVEC with PBMC; actives raise or lower the signal. Summed up:
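Human umbilical vein endothelial cells co-cultured with PBMC and stimulated with LPS. TNFa was measured by ELISA 24 h after chemical dosing, fitted bidirectionally relative to DMSO.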

Read-out in assay [7]: Vascular cell adhesion molecule 1 (VCAM1), VCAM1 (gene 7412)
Briefly: BSK_LPS_VCAM1: BioMAP Diversity Plus: LPS Assay for Vascular cell adhesion molecule 1 (VCAM1) Biomarker Activity (AID 2283086). Conditions: primary human HUVEC with PBMC; actives raise or lower the signal. Summed up:
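Human umbilical vein endothelial cells co-cultured with PBMC and stimulated with LPS; VCAM-1 measured by ELISA 24 h after dosing. Bidirectional curve fitting against DMSO baseline; cytotoxicity tracked in parallel by SRB total-protein staining.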

Read-out in a further assay: CD38, CD38 (gene 952)
Briefly: BSK_SAg_CD38: BioMAP Diversity Plus: SAg Assay for CD38 Biomarker Activity (AID 2283087). Conditions: primary human HUVEC with PBMC; actives raise or lower the signal. Summed up: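 Human HUVEC plus PBMC co-culture stimulated with superantigen; CD38 measured by ELISA 24 h after chemical dosing. Fluorescence read-out, bidirectional fit against DMSO; cytotoxicity tracked in parallel by SRB and Alamar Blue.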

Read-out in the next assay: CD40, CD40 (gene 958)
Nature of the assay: BSK_SAg_CD40: BioMAP Diversity Plus: SAg Assay for CD40 Biomarker Activity (AID 2283088). Conditions: primary human HUVEC with PBMC; actives raise or lower the signal. A digest of the protocol: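 Endpoint derived by fitting increases or decreases versus DMSO controls. CD40 is detected by fluorescence ELISA in a human vascular co-culture of endothelium and PBMC at 24 h.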

Read-out in a further assay: CD69, CD69 (gene 969)
Briefly: BSK_SAg_CD69: BioMAP Diversity Plus: SAg Assay for CD69 Biomarker Activity (AID 2283089). Particulars: primary human HUVEC with PBMC; actives raise or lower the signal. A digest of the protocol: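 ELISA, fluorescence read-out: CD69 on human umbilical vein endothelial cell + PBMC co-culture, 24 h post-dosing. Gain or loss of signal fitted bidirectionally against DMSO baseline.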

Read-out in assay [8]: Monocyte Chemoattractant Protein-1 (MCP1), CCL2 (gene 6347)
Briefly: BSK_SAg_MCP1: BioMAP Diversity Plus: SAg Assay for Monocyte Chemoattractant Protein-1 (MCP1) Biomarker Activity (AID 2283090). Particulars: primary human HUVEC with PBMC; actives raise or lower the signal. Summed up: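 MCP-1 levels in the endothelial–PBMC SAg co-culture were quantified by ELISA at 24 h post-dosing; both increases and decreases versus DMSO scored. Cytotoxicity monitored by SRB total protein in parallel cultures.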

Read-out in assay [9]: E-selectin (Homo sapiens) (UniProt P16581)
Nature of the assay: BSK_SAg_Eselectin: BioMAP Diversity Plus: SAg Assay for Eselectin Biomarker Activity (AID 2283091). Conditions: primary human HUVEC with PBMC; actives raise or lower the signal. Summed up: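 Endpoint values derive from bidirectional fitting relative to DMSO, using ELISA-measured E-selectin in a human vascular co-culture (umbilical vein endothelium plus PBMC) sampled 24 h after dosing.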

Read-out in assay [10]: Monokine induced gamma interferon (MIG), CXCL9 (gene 4283)
Briefly: BSK_SAg_MIG: BioMAP Diversity Plus: SAg Assay for Monokine induced gamma interferon (MIG) Biomarker Activity (AID 2283092). Conditions: primary human HUVEC with PBMC; actives raise or lower the signal. A digest of the protocol:
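ELISA readout of MIG/CXCL9; primary human umbilical vein endothelial cells co-cultured with peripheral blood mononuclear cells; 24 h post-dose; gain/loss fit vs DMSO baseline.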

The nature of assay [11]: BSK_SAg_PBMCCytotoxicity: PBMC Cytotoxicity Assessment in the BioMAP Diversity Plus: SAg Assay (AID 2283093).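 Further: PBMC viability measured as Alamar Blue reduction fluorescence at 546/580 nm; fitted both ways against DMSO so a hit may be loss or gain of signal.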 Conditions: primary human HUVEC with PBMC. Summed up: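 Human umbilical vein endothelial cells co-cultured with PBMC; PBMC (75,000/well) pre-treated with compound 1 h, then activated with SEB and TSST-1 (20 ng/mL final each) for 90 h. Alamar Blue added 6 h, fluorescence 546/580 nm; bidirectional fit versus DMSO.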

Read-out in assay [12]: Interleukin-8 (IL8), CXCL8 (gene 3576)
Briefly: BSK_SAg_IL8: BioMAP Diversity Plus: SAg Assay for Interleukin-8 (IL8) Biomarker Activity (AID 2283094). Conditions: primary human HUVEC with PBMC; actives raise or lower the signal. A digest of the protocol:
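Human umbilical vein endothelial cells co-cultured with PBMC, stimulated with superantigen; IL-8 measured by ELISA 24 h after chemical dosing. Bidirectional fitting versus DMSO; SRB staining in parallel cultures tracks cytotoxicity.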

Assay [13] is described as follows: BSK_SAg_Proliferation: Cell Proliferation Assessment in the BioMAP Diversity Plus: SAg Assay (AID 2283095). Conditions: primary human HUVEC with PBMC. Summed up:
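Human umbilical vein endothelial cells co-cultured with PBMC; sulforhodamine B total-protein staining (0.1% SRB after 10% TCA fixation, absorbance 560 nm) at 96 h in sub-confluent culture. Fitted bidirectionally against DMSO.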

A short description of assay [14]: BSK_SAg_SRB: Viability Assessment in the BioMAP Diversity Plus: SAg Assay (AID 2283096).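 Further: cells read one day after compound addition; hits may be either gain or loss of signal compared with DMSO.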 Particulars: primary human HUVEC with PBMC. A digest of the protocol: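 Endothelial/PBMC primary human co-culture; compound 24 h; fix 10% TCA, stain 0.1% SRB, A560; protein content as cytotoxicity proxy; bidirectional curve fit, DMSO = baseline.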

Sequence of Tumor necrosis factor (Homo sapiens) (P01375 whole entry, looked up): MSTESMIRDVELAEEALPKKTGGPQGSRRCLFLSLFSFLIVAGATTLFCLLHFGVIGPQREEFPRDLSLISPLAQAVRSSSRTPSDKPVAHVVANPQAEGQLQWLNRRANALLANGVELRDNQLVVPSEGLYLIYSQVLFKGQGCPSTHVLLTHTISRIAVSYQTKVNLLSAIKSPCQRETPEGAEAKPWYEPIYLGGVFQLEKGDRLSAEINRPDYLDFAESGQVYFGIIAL
Sequence of E-selectin (Homo sapiens) (P16581 whole entry, looked up): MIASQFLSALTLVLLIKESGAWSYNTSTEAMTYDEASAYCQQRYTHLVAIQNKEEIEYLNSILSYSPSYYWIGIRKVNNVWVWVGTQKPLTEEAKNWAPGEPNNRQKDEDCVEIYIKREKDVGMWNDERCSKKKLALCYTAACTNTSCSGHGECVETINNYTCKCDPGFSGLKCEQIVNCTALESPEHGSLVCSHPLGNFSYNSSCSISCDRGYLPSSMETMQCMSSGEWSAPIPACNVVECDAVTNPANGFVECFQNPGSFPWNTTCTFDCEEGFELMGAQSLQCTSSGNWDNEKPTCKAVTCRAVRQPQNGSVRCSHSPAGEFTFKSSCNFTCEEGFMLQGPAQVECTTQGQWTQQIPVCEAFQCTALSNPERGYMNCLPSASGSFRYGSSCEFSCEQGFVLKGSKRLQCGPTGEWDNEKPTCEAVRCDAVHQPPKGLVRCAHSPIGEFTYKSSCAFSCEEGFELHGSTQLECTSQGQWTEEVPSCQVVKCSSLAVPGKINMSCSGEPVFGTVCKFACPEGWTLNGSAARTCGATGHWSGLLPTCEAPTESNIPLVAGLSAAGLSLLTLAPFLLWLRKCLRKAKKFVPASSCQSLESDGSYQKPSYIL

`C=C(C)C(=O)OCC(F)(F)C(F)(F)C(F)(F)F`: the outcome in assay [1], in assay [2], in assay [3], in assay [4], in assay [5] and in assay [6] was inactive. For the same compound, the outcome in assay [7] was “inactive”; in the assay with CD38, CD38 (gene 952), “inactive”; in the assay with CD40, CD40 (gene 958) it was “inactive”; with CD69, CD69 (gene 969) it was “inactive”; in assay [8], “inactive”; in assay [9] it was “inactive”. The outcome in [10], in assay [11], in assay [12], in [13] and in assay [14] was inactive.

In the case of `O=C(O)C(F)(F)C(F)(F)OC(F)(F)F`, the result in assay [1], in assay [2], in [3], in assay [4], in [5] and in assay [6] was inactive. Further, the outcome in [7] is “inactive”; in the assay with CD38, CD38 (gene 952), “inactive”; with CD40, CD40 (gene 958) it was “inactive”; in the assay with CD69, CD69 (gene 969), “inactive”; in assay [8] it was “inactive”; in [9] it was “inactive”. Further, the outcome in [10], in [11], in assay [12], in assay [13] and in assay [14] was inactive.

With `CCCCC(CC)COP(=O)(O)OCC(CC)CCCC` (centres undefined), the result in [1], in [2], in [3], in assay [4], in assay [5] and in assay [6] was inactive. Further, the outcome in assay [7] is “inactive”; in the assay with CD38, CD38 (gene 952) it was “inactive”; with CD40, CD40 (gene 958), “inactive”; with CD69, CD69 (gene 969) it was “inactive”; in [8], “inactive”; in [9] it was “inactive”. Further, the outcome in assay [10], in assay [11], in assay [12], in [13] and in [14] was inactive.

For the compound `FC1CC(F)(F)C(F)(F)C1(F)F` (centres undefined), the result in assay [1], in assay [2], in [3], in assay [4], in assay [5] and in assay [6] was inactive. Moreover, the outcome in [7] is “inactive”; with CD38, CD38 (gene 952), “inactive”; with CD40, CD40 (gene 958), “inactive”; with CD69, CD69 (gene 969), “inactive”; in assay [8] it was “inactive”; in assay [9], “inactive”. In addition, the outcome in assay [10], in assay [11], in assay [12], in assay [13] and in assay [14] was inactive.

Regarding `OCC(F)(F)C(F)(F)C(F)(F)C(F)(F)C(F)(F)C(F)(F)F`, the outcome in assay [1], in [2], in assay [3], in [4], in assay [5] and in assay [6] was inactive. For the same compound, the outcome in assay [7] is “inactive”; with CD40, CD40 (gene 958), “inactive”; with CD69, CD69 (gene 969), “inactive”; in assay [8], “inactive”; in assay [9], “inactive”; in assay [10], “inactive”. Further, the result in [11], in assay [12], in assay [13] and in assay [14] was inactive. Further, the half-maximal activity concentration (AC50) (usually the concentration giving half of the maximal activity seen) in the assay with CD38, CD38 (gene 952) was 9.86 µM (active) and 5.95 µM (active).

For the compound `CCO[Si](CCC(F)(F)C(F)(F)C(F)(F)C(F)(F)C(F)(F)C(F)(F)F)(OCC)OCC`, the outcome in [1], in assay [2], in assay [3], in assay [4], in assay [5] and in assay [6] was inactive. The outcome in [7] was “inactive”; with CD38, CD38 (gene 952), “inactive”; with CD40, CD40 (gene 958), “inactive”; with CD69, CD69 (gene 969), “inactive”; in assay [8], “inactive”; in assay [9], “inactive”. Besides, the result in assay [10], in [11], in assay [12], in assay [13] and in assay [14] was inactive.

For the compound `OCC(F)(F)C(F)(F)C(F)(F)C(F)F`, the result in assay [1], in assay [2], in [3], in [4], in assay [5] and in assay [6] was inactive. In addition, the outcome in assay [7] is “inactive”; with CD38, CD38 (gene 952) it was “inactive”; with CD40, CD40 (gene 958) it was “inactive”; in the assay with CD69, CD69 (gene 969), “inactive”; in assay [8] it was “inactive”; in assay [9], “inactive”. Also, the outcome in assay [10], in assay [11], in [12], in assay [13] and in [14] was inactive.
